The test system of assay [1] is TRPC4 beta (transient receptor potential cation channel C4), mouse. Briefly: activators of mouse TRPC4 channel, confirmation, cell-based, Fluo4 calcium, HEK293 TRPC4beta/mu-opioid, duplicates, 10 µM (AID 2426;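 active = fluorescence ratio normalized to control raised more than 50% in primary screen plus both repeat runs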;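 for activation: percent rise of integrated ratio over buffer wells lacking compound which define 0%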). The settings on record: Fluo4 calcium fluorescence, at 10 µM; stronger effect = higher value.
Assay [2] relates to transient receptor potential cation channel C4 beta (TRPC4), mouse. As to the kind of experiment: activators of mouse TRPC4 channel, confirmation, cell-based, second round, Fluo4, HEK293 TRPC4beta/mu-opioid, 1 µM (AID 2461;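 active = primary screen active and over 50% activation in each of two duplicate runs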). The following applies: Fluo4 calcium fluorescence, at 1 µM; stronger effect = higher value.
In assay [3] the test system is TRPC4 (transient receptor potential cation channel C4 beta), mouse. As to the kind of experiment: positive allosteric modulators of mouse TRPC4, confirmation, cell-based, second round, Fluo-4, HEK293 TRPC4beta/mu-opioid, 1 µM (AID 2554;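 active = primary screen hit whose fluorescence ratio, in both repeats, exceeds the weak agonist control mean by 3 SD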). The settings on record: DAMGO EC20, Fluo-4 calcium flux, at 1 µM; stronger effect = higher value. On the technique in general: Calcium flux is commonly read through the fluorescence of an indicator in the cells.

Assay [4] relates to TRPC4 beta (transient receptor potential cation channel C4), mouse. As to the kind of experiment: positive allosteric modulators of mouse TRPC4, confirmation, cell-based, Fluo-4, HEK293 TRPC4beta/mu-opioid (AID 2555;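 active = primary screen hit whose calcium fluorescence ratio, in both repeats, exceeds the weak agonist control mean by 3 SD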). The settings on record: DAMGO EC20, Fluo-4 calcium flux, at 10 µM; stronger effect = higher value.
Assay [5] has as its target Short transient receptor potential channel 4 (Mus musculus) (UniProt Q9QUQ5). Briefly: inhibitors of mouse TRPC4 channel, confirmation, cell-based, Fluo4, HEK293 TRPC4beta/mu-opioid (AID 2636;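 active = calcium signal cut by more than 3 SD below the full-agonist control yet still positive, in both repeats and the earlier primary screen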). The settings on record: DAMGO, Fluo4 calcium flux, at 10 µM; stronger effect = higher value.
Assay [6] shares this target. As to the kind of experiment: inhibitors of mouse TRPC4 channel, confirmation, cell-based, second round, Fluo4, HEK293 TRPC4beta/mu-opioid, 1 µM (AID 2637;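 active = calcium signal ratio cut to more than 3 SD under the fully stimulated control mean yet still positive, in both repeats and the primary screen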). The settings on record: Fluo4 calcium flux, DAMGO, at 1 µM; stronger effect = higher value.
Assay [7] shares this target. Briefly: TRPC4 positive allosteric modulators, dose response, cell-based, HEK293 TRPC4/mu-opioid, Fluo-4 calcium, EC20 DAMGO (AID 434941;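 active = earlier screen potentiator hit that boosts the TRPC4 ion channel at some dose, with a dose response; inactive = no potentiation, no dose response, or not a prior hit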;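 note: calcium entry triggered by an EC20 dose of DAMGO at the co-expressed mu-opioid receptor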).
Assay [8] has the same target. Briefly: mouse TRPC4 channel inhibitors, dose response, cell-based, HEK293 TRPC4/mu-opioid, Fluo-4 calcium (AID 434942;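 active = primary screen inhibitor hit that blocks the TRPC4 channel at some tested dose, yielding a dose curve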).
In assay [9] the target is Short transient receptor potential channel 6 (Mus musculus) (UniProt Q61143). Briefly: inhibition of mouse TRPC6 channel, confirmation, selectivity assay for TRPC4 inhibitor project, cell-based, HEK293, membrane potential dye, duplicate (AID 434948;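 active = active in primary screen and both duplicates, each dropping signal beyond three positive-control SD with fluorescence still positive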). The settings on record: HEK293 TRPC6, membrane potential dye fluorescence, at 10 µM, stimulated with maximal-effect acetylcholine; stronger effect = higher value.
Sequence of Short transient receptor potential channel 6 (Mus musculus) (Q61143 whole entry, looked up): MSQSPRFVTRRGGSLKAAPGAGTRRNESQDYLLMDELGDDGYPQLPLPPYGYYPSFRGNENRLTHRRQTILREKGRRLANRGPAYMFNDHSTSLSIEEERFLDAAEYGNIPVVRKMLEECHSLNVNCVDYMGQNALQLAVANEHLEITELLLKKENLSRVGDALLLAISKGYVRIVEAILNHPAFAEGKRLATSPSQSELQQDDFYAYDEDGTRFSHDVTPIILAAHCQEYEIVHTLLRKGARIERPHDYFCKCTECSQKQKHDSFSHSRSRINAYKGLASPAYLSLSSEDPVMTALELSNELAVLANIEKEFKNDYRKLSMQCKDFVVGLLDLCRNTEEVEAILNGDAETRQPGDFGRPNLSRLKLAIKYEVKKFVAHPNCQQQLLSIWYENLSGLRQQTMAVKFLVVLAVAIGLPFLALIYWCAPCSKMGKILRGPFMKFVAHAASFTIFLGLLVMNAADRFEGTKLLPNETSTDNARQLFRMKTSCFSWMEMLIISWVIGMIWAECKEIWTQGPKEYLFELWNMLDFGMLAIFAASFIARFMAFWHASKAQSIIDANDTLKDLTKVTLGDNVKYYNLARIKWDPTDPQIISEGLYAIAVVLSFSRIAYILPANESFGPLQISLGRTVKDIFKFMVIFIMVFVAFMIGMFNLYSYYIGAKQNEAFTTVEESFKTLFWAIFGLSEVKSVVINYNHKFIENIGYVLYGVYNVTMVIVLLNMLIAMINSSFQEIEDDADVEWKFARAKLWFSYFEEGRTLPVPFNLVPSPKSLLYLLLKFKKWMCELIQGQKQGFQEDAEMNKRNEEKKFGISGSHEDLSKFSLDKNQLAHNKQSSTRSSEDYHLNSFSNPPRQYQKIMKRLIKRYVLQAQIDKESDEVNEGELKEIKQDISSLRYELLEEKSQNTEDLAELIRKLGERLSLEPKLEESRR

Assay [10] shares this target. As to the kind of experiment: activation of mouse TRPC6 channel, confirmation, selectivity assay for TRPC4 activator project, cell-based, HEK293, membrane potential dye, duplicate (AID 434950;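 active = membrane potential signal rise above negative control mean plus 3 SD in both duplicates, also active in the earlier TRPC4 screen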;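 for activation: 0% = buffer only wells and 100% = acetylcholine maximal-effect wells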). The settings on record: HEK293 TRPC6, membrane potential fluorescence, at 10 µM; stronger effect = higher value.
Assay [11] shares this target. As to the kind of experiment: TRPC6 potentiation by TRPC4 potentiator hits, confirmation, selectivity assay for TRPC4 potentiator project, HEK293 cells, membrane potential dye, duplicate (AID 434952). The settings on record: HEK293 TRPC6, membrane potential dye fluorescence, at 10 µM, maximal acetylcholine added after compound; stronger effect = higher value.
Assay [12] addresses Short transient receptor potential channel 4 (Mus musculus) (UniProt Q9QUQ5). As to the kind of experiment: calcium flux activators in TRPC4/5HT1a cells, counter-screen for TRPC4 activator project, cell-based, second counter screen, HEK293 TRPC4/5HT1a, Fluo-4 (AID 434977;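 active = calcium signal rise above buffer-control mean plus 5 SD in both duplicates, and also a hit in the primary screen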;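 for activation: plate controls were assay buffer for no effect and maximal serotonin response for full effect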). The following applies: Fluo-4 calcium flux, at 10 µM; stronger effect = higher value.
Assay [13] can be described thus: calcium flux inhibitors in TRPC4/5HT1a cells, confirmation, counter-screen for TRPC4 inhibitor project, cell-based, second counter screen, HEK293 TRPC4/5HT1a, Fluo-4 (AID 434978;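 active = primary screen active whose calcium signal fell more than 3 SD beyond the full-serotonin control mean in both duplicate plates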;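 note: serotonin given first at submaximal then at maximal dose after compound preincubation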). The settings on record: Fluo-4 calcium flux, at 10 µM, serotonin added to trigger calcium flux; stronger effect = higher value.
The test system of assay [14] is TRPC4 (mouse), co-expressed with 5HT1a in HEK293. Briefly: calcium flux potentiators in TRPC4/5HT1a cells, confirmation, counter-screen for TRPC4 potentiator project, cell-based, second counter screen, HEK293 TRPC4/5HT1a, Fluo-4 (AID 434979;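 active = signal rise over 3 SD above mean of control wells given weak agonist, in both repeats and first screen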). The following applies: Fluo-4 calcium flux, at 10 µM, serotonin added at its EC20 dose; stronger effect = higher value.
Assay [15] is described as follows: calcium flux activation in mu-opioid HEK293 cells, confirmation, counter-screen for TRPC4 activator project, cell-based, HEK293 mu-opioid receptor line (AID 449723;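 active = hit in primary screen, with calcium signal over 5 SD above buffer well mean in both duplicates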;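 note: counter screen cells carry the mu-opioid receptor alone and lack TRPC4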). The settings on record: Fluo-4 calcium fluorescence, at 10 µM; stronger effect = higher value.
A short description of assay [16]: calcium flux enhancement in mu-opioid HEK293 cells, confirmation, counter-screen for TRPC4 allosteric potentiator project, cell-based, HEK293 mu-opioid receptor line (AID 449724;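 active = calcium signal rise more than 3 SD above the low-dose agonist control mean, in both duplicate plates and the primary screen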;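 note: HEK293 cells carrying mu-opioid receptor only with no TRPC4 channel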). The following applies: Fluo-4 calcium flux, at 10 µM, compound added before EC20 DAMGO stimulus; stronger effect = higher value.

For 14 compounds, activation, outcome and potentiation results are on record in PubChem BioAssay.

For some assays here: Entries with a potency or affinity are not part of this list. The source made the active and inactive calls.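 Rule for the calls, unless noted: active = compound raising the membrane signal above positive-control mean plus 3 SD in both repeats, and a primary screen hit; inactive = the rest.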

Sequence of Short transient receptor potential channel 4 (Mus musculus) (Q9QUQ5 whole entry, looked up): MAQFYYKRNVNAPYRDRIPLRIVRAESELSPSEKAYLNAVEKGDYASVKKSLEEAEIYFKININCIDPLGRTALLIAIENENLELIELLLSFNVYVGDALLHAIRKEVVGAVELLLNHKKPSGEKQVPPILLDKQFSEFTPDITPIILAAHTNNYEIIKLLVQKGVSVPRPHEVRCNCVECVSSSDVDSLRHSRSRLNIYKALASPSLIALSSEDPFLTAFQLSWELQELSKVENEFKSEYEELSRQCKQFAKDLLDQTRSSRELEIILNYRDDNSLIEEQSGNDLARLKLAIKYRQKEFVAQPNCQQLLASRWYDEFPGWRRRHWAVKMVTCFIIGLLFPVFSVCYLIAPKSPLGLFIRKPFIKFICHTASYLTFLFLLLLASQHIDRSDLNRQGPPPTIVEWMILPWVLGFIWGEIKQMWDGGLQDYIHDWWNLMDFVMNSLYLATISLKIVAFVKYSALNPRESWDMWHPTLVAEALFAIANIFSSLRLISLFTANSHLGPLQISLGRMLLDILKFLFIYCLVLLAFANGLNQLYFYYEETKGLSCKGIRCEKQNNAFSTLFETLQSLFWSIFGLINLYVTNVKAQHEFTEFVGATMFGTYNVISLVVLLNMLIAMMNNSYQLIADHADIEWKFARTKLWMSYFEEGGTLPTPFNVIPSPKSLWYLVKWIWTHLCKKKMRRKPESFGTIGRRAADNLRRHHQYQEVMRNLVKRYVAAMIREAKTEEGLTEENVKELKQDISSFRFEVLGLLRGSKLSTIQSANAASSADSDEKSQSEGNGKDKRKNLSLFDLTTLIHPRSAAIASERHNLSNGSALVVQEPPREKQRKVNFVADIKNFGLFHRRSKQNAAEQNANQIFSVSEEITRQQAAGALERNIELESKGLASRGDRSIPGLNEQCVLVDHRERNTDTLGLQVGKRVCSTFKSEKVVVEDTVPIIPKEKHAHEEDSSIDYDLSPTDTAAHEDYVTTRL

On to `O=S(=O)(NCCc1csc(-c2ccccc2)n1)c1cccnc1`, for which the activation was 93% (active) in [1], 59% (active) in assay [10] and 26.7% (active) in [12]. Moreover, the result in [2], in [3], in assay [4], in assay [5], in assay [6] and in assay [7] was inactive. Besides, the result in [8], in [9], in assay [11], in assay [13], in assay [14] and in [15] was inactive. Also, in [16], the result was inactive.

Consider `C=CCn1c(/N=C/c2ccc(N(C)C)cc2)nc2ccccc21`, for which the activation in assay [1] was 148% (active); in assay [10], 159% (active); in [12] it was 44.6% (active); in assay [15] it was 103% (active); in assay [16] it was 1320% (active). For the same compound, the outcome in [2], in assay [3], in assay [5], in [6], in assay [7] and in assay [8] was inactive. For the same compound, the outcome in [9], in [11] and in assay [13] was inactive. For the same compound, the figures for the potentiation in assay [4] and in [14] were 24% (active) and 10.4% (active), respectively.

Regarding `Clc1cc(Cl)cc(C2=NC(Cc3ccccc3)CO2)c1` (centres undefined), the activation in assay [1] was 110% (active); in assay [10] it was 25% (active); in [12] it was 30.6% (active). Moreover, the outcome in assay [2], in [3], in [4], in assay [5], in assay [6] and in assay [7] was inactive. The outcome in assay [8], in assay [9], in assay [11], in [13], in assay [14] and in assay [15] was inactive. Further, the result in assay [16] was inactive.

Take `Cc1ccc(NC(=O)CNCC(c2ccccc2)N(C)C)cc1F` (centres undefined): the activation in [1] is 95% (active); in assay [10], 44% (active). Moreover, the outcome in [2], in assay [3], in assay [4], in assay [5], in [6] and in assay [7] was inactive. In addition, the outcome in assay [8], in assay [9], in assay [11], in assay [12], in [13] and in assay [14] was inactive. The outcome in [15] and in assay [16] was inactive.

With `O=C(CC1C(=O)NCCN1Cc1ccc(-c2ccccc2)cc1)NCCc1ccccn1` (centres undefined), the activation in [1] is 142% (active); in assay [12], 34% (active). The result in [2], in assay [3], in assay [4], in assay [5], in assay [6] and in assay [7] was inactive. Besides, the outcome in [8], in assay [9], in [10], in [11], in [13] and in assay [14] was inactive. Also, the result in assay [15] and in assay [16] was inactive.

For the compound `O=C(CN1CCN(c2ncc(C(F)(F)F)cc2Cl)CC1)N1CCN(c2ncc(C(F)(F)F)cc2Cl)CC1`, the activation in assay [1] is 128% (active); in assay [12], 42% (active). Besides, the result in assay [2], in assay [3], in [4], in assay [5], in assay [6] and in assay [7] was inactive. Besides, the outcome in [8], in assay [9], in assay [10], in assay [11], in [13] and in assay [14] was inactive. Besides, the result in assay [15] and in [16] was inactive.

In the case of `Cc1cccc(C(=O)OC2CCCN(C)C2)c1C` (centres undefined), the activation is 76% (active) in assay [1], 60.5% (active) in assay [10] and 20% (active) in [12]. Besides, the outcome in assay [2], in assay [3], in assay [4], in [5], in [6] and in [7] was inactive. The outcome in assay [8], in assay [9], in assay [11], in [13], in assay [14] and in [15] was inactive. Further, the outcome in assay [16] was inactive.

`COc1cc(OC)cc(C(=O)NC(=S)NNC(=O)Cc2cccs2)c1`: the activation in assay [1] is 101% (active); in assay [12] it was 58.2% (active); in [15], 20.6% (active). Besides, the result in assay [2], in assay [3], in [4], in assay [5], in assay [6] and in [7] was inactive. Also, the outcome in assay [8], in assay [9], in assay [10], in assay [11], in assay [13] and in assay [14] was inactive. Moreover, in assay [16], the outcome was inactive.

For the compound `COc1ccc(CN2CCC(n3nccc3NC(=O)CCc3ccccc3)CC2)c(C)c1C`, the activation was 68% (active) in [1] and 72% (active) in assay [10]. In addition, the outcome in assay [2], in assay [3], in assay [4], in assay [5], in assay [6] and in [7] was inactive. In addition, the result in assay [8], in [9], in assay [11], in [12], in assay [13] and in assay [14] was inactive. Also, the outcome in [15] and in assay [16] was inactive.

In the case of `COc1ccc(CSCCN)cc1Cl`, the results for the activation in assay [1] and in assay [12] were 108% (active) and 27.1% (active), respectively. Further, the result in assay [2], in assay [3], in assay [4], in assay [5], in assay [6] and in [7] was inactive. Further, the result in [8], in [9], in assay [10], in assay [11], in [13] and in [14] was inactive. The outcome in assay [15] and in [16] was inactive.

As to `O=C(CC1C(=O)NCCN1Cc1cccc(Oc2ccccc2)c1)NCCc1ccccn1` (centres undefined), the activation in [1] is 99% (active); in assay [12], 42.3% (active). In addition, the result in assay [2], in assay [3], in [4], in assay [5], in assay [6] and in [7] was inactive. Further, the result in assay [8], in assay [9], in assay [10], in [11], in assay [13] and in assay [14] was inactive. For the same compound, the result in assay [15] and in [16] was inactive.

Turning to `CCOC(=O)C1(CC2CCCCO2)CCN(Cc2cc(F)ccc2-n2cccn2)CC1` (centres undefined), the result in assay [1], in [2], in [3], in assay [4], in [5] and in [6] was inactive. Besides, the outcome in [7], in [8], in [9], in [11], in assay [12] and in assay [13] was inactive. The outcome in assay [14], in assay [15] and in [16] was inactive. Moreover, in assay [10], the activation is 76.5% (active).

Take `COc1ccc(C(CNC(=O)c2ccccc2SC)N(C)C)cc1` (centres undefined): the activation in assay [1] is 99% (active); in assay [10], 56% (active). Besides, the result in assay [2], in assay [3], in assay [4], in assay [5], in assay [6] and in [7] was inactive. Moreover, the outcome in assay [8], in [9], in assay [11], in assay [12], in [13] and in assay [14] was inactive. Moreover, the outcome in assay [15] and in assay [16] was inactive.

On to `CCc1ccc(C(=O)c2cnc3ccc(OC)cc3c2N2CCN(CC)CC2)cc1`, for which, in [1], the activation is 283% (active). The result in assay [2], in assay [3], in [4], in assay [5], in [6] and in assay [7] was inactive. The outcome in assay [8], in [9], in assay [10], in assay [11], in assay [12] and in assay [13] was inactive. The outcome in [14], in [15] and in assay [16] was inactive.
